Reference: ChEMBL document CHEMBL2218924, “A broad activity screen in support of a chemogenomic map for kinase signalling research and drug discovery” (Biochem J, 2013)

Experiments:
[1] = target: T1, Serine/threonine-protein kinase 3 (Homo sapiens) (UniProt Q13188); conditions: at 1 µM
T1 sequence (whole entry): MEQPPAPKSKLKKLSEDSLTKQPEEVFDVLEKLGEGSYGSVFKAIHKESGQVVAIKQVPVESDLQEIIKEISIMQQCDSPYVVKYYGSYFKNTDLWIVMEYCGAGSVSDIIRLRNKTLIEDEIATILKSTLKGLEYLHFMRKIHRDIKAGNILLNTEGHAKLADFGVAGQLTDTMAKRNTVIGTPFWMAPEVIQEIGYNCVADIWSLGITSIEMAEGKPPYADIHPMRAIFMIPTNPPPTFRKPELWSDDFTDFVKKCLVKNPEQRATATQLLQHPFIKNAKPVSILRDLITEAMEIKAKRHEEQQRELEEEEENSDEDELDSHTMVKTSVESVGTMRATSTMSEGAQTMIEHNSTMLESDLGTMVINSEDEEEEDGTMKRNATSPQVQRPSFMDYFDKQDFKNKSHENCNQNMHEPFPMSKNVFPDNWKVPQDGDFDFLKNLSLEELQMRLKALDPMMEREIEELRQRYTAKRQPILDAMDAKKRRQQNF

[2] = target: T1, Serine/threonine-protein kinase 3 (Homo sapiens); conditions: at 10 µM
[3] = target: Serine/threonine-protein kinase 24 (Homo sapiens) (UniProt Q9Y6E0); conditions: at 1 µM
[4] = target: Serine/threonine-protein kinase 24 (Homo sapiens) (UniProt Q9Y6E0); conditions: at 10 µM
[5] = target: T2, Tyrosine-protein kinase Mer (Homo sapiens) (UniProt Q12866); conditions: at 1 µM
T2 sequence (whole entry): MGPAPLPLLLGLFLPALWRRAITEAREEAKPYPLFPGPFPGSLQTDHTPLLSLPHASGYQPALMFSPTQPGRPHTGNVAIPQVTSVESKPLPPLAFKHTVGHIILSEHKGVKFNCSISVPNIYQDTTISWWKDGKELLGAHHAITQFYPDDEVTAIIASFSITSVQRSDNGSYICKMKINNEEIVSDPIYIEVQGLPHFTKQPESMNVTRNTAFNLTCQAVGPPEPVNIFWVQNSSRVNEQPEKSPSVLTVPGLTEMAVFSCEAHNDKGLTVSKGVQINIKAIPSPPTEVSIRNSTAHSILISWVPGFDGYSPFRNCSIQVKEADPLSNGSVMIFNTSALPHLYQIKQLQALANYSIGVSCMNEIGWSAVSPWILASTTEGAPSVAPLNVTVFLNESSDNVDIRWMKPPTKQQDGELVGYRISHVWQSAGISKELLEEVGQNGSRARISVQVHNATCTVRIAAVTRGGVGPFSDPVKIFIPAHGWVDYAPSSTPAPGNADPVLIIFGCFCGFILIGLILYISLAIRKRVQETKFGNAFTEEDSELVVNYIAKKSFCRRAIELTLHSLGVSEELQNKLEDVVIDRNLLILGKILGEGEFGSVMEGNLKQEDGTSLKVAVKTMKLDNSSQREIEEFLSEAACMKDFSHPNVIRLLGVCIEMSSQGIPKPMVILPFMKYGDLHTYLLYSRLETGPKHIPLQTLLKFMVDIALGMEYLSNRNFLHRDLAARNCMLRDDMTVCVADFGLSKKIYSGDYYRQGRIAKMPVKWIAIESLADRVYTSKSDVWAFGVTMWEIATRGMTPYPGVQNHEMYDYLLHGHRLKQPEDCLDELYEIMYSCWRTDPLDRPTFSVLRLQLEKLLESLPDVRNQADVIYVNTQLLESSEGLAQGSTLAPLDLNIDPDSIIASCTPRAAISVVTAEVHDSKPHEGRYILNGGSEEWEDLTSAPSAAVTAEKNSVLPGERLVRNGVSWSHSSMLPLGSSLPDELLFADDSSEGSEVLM

[6] = target: T2, Tyrosine-protein kinase Mer (Homo sapiens); conditions: at 10 µM
[7] = target: Hepatocyte growth factor receptor (Homo sapiens) (UniProt P08581); conditions: at 1 µM
[8] = target: Hepatocyte growth factor receptor (Homo sapiens) (UniProt P08581); conditions: at 10 µM
[9] = target: MAP kinase-interacting serine/threonine-protein kinase 2 (Homo sapiens) (UniProt Q9HBH9); conditions: at 1 µM
[10] = target: MAP kinase-interacting serine/threonine-protein kinase 2 (Homo sapiens) (UniProt Q9HBH9); conditions: at 10 µM
[11] = target: T3, Muscle, skeletal receptor tyrosine-protein kinase (Homo sapiens) (UniProt O15146); conditions: at 1 µM
T3 sequence (whole entry): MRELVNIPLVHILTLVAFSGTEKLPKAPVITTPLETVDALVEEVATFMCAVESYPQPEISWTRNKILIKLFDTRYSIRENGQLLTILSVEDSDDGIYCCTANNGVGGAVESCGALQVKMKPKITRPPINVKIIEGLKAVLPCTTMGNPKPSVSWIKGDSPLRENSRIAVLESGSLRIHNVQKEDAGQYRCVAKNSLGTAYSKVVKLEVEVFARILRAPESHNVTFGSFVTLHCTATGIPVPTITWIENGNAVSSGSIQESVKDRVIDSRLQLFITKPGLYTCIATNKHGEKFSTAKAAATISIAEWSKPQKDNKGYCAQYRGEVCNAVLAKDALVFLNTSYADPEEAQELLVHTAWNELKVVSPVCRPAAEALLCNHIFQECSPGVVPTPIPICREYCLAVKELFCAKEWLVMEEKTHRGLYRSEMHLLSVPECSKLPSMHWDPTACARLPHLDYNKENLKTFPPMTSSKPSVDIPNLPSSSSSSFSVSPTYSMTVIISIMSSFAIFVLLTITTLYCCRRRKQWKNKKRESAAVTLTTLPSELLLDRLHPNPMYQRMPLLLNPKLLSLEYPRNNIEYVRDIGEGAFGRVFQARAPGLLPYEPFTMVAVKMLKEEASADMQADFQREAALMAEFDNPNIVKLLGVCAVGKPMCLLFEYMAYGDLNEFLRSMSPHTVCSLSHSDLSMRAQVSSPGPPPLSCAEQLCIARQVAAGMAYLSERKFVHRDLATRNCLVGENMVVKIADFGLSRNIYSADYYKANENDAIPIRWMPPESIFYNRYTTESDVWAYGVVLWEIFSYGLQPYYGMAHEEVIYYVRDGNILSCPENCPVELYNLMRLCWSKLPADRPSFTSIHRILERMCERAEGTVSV

[12] = target: T3, Muscle, skeletal receptor tyrosine-protein kinase (Homo sapiens); conditions: at 10 µM
[13] = target: T4, Serine/threonine-protein kinase Nek11 (Homo sapiens) (UniProt Q8NG66); conditions: at 1 µM
T4 sequence (whole entry): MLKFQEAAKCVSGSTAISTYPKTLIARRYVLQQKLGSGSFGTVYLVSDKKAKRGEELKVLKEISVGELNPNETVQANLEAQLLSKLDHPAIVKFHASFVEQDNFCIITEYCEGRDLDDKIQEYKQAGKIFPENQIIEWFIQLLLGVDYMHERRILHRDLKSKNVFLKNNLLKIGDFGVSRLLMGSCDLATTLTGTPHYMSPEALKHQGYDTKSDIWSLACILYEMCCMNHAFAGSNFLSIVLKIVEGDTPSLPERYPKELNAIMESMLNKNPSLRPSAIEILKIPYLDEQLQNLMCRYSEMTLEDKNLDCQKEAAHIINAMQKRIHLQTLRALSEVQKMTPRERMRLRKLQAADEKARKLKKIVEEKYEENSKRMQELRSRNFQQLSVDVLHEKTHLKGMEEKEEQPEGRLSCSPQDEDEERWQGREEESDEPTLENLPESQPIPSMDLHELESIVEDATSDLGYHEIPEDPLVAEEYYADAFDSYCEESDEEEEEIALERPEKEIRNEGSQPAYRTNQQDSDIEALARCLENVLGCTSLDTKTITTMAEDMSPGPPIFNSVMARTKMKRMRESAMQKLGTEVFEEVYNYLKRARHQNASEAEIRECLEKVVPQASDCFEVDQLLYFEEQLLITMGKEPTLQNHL

[14] = target: T4, Serine/threonine-protein kinase Nek11 (Homo sapiens); conditions: at 10 µM
[15] = target: T5, Serine/threonine-protein kinase Nek2 (Homo sapiens) (UniProt P51955); conditions: at 1 µM
T5 sequence (whole entry): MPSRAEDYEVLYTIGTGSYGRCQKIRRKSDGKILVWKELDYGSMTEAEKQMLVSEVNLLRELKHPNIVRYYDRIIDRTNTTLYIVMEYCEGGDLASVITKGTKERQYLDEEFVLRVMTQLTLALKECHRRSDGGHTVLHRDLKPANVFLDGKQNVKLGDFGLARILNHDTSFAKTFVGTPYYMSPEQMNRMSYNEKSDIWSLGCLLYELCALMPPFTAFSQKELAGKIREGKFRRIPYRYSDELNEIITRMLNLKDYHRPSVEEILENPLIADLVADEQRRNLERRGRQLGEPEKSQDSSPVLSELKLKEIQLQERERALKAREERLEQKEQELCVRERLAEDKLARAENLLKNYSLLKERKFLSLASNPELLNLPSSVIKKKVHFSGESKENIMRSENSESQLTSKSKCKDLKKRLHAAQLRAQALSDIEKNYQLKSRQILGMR

[16] = target: T5, Serine/threonine-protein kinase Nek2 (Homo sapiens); conditions: at 10 µM
[17] = target: T6, Serine/threonine-protein kinase Nek3 (Homo sapiens) (UniProt P51956); conditions: at 1 µM
T6 sequence (whole entry): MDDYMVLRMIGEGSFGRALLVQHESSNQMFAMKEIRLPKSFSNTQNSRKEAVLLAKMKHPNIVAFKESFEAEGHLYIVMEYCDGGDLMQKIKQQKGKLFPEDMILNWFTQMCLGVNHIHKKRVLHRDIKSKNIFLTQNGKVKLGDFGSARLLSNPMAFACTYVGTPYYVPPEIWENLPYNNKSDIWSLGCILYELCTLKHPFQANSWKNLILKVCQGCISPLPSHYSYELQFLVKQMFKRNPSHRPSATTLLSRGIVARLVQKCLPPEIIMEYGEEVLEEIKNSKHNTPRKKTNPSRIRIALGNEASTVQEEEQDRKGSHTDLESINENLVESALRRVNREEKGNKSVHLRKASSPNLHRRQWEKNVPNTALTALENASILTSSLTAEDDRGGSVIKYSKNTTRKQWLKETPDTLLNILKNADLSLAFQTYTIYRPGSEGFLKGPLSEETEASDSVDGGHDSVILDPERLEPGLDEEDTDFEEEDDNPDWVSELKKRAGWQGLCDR

[18] = target: T6, Serine/threonine-protein kinase Nek3 (Homo sapiens); conditions: at 10 µM
[19] = target: Serine/threonine-protein kinase tousled-like 2 (Homo sapiens) (UniProt Q86UE8); conditions: at 1 µM
[20] = target: Serine/threonine-protein kinase tousled-like 2 (Homo sapiens) (UniProt Q86UE8); conditions: at 10 µM

Chain of Serine/threonine-protein kinase 24 (Homo sapiens) (Q9Y6E0 whole entry, looked up): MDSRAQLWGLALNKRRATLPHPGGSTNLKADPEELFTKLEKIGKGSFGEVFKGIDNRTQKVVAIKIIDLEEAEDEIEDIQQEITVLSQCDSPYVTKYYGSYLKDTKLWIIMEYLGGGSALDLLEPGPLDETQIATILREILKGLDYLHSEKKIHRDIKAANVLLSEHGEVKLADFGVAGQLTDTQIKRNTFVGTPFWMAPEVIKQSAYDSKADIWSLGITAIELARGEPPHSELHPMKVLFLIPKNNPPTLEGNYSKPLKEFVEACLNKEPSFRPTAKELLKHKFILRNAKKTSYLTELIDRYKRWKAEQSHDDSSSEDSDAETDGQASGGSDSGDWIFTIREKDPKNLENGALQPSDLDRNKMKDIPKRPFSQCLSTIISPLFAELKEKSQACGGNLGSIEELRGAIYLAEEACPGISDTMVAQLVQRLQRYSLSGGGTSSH
Chain of Hepatocyte growth factor receptor (Homo sapiens) (P08581 whole entry): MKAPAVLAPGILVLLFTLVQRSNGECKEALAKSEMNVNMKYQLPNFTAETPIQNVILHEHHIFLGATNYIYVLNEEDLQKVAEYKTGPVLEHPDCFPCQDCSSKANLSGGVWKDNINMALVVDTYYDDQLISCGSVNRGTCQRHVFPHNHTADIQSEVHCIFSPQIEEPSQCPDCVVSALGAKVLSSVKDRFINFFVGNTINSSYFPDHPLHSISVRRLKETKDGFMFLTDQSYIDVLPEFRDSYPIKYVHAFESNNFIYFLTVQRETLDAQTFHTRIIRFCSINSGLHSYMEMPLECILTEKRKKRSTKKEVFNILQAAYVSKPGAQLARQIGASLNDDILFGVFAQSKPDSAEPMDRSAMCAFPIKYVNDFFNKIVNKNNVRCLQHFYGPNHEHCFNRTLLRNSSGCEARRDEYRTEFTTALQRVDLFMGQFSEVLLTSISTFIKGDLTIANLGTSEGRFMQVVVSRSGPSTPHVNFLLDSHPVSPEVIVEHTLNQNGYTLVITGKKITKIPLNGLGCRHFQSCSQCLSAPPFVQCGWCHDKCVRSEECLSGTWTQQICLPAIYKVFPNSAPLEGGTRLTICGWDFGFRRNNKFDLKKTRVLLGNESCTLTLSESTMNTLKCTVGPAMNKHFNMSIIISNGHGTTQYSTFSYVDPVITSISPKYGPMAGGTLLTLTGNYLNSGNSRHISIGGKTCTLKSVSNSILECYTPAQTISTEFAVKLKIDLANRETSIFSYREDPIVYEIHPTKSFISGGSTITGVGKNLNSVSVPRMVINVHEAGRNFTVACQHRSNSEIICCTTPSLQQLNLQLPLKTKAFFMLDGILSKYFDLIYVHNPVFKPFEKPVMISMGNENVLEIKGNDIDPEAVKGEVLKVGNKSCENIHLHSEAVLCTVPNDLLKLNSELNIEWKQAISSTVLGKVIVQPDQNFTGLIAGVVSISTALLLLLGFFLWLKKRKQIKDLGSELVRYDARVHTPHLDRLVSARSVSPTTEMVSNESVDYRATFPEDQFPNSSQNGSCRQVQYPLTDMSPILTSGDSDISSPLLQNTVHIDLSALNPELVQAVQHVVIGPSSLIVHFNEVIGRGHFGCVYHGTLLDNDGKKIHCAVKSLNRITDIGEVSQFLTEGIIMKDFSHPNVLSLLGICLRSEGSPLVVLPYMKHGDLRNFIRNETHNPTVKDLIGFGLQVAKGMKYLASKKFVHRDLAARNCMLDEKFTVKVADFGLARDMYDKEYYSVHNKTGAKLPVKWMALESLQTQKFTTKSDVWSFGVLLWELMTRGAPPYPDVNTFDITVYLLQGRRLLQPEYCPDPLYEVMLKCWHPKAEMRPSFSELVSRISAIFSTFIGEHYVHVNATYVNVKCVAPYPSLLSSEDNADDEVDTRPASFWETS
Chain of MAP kinase-interacting serine/threonine-protein kinase 2 (Homo sapiens) (Q9HBH9 whole entry, looked up): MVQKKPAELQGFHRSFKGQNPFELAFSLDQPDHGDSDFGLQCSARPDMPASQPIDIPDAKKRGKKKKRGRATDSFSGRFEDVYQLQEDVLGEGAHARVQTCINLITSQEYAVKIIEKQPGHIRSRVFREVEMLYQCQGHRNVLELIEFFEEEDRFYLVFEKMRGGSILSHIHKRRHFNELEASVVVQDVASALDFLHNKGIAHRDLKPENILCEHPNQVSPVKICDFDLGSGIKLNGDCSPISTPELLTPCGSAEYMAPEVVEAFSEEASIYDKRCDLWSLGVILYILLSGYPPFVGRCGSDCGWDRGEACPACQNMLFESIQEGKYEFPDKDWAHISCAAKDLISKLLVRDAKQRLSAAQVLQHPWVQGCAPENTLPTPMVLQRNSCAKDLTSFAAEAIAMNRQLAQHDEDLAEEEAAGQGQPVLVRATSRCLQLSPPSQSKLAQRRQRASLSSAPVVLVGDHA
Chain of Serine/threonine-protein kinase tousled-like 2 (Homo sapiens) (Q86UE8 whole entry, looked up): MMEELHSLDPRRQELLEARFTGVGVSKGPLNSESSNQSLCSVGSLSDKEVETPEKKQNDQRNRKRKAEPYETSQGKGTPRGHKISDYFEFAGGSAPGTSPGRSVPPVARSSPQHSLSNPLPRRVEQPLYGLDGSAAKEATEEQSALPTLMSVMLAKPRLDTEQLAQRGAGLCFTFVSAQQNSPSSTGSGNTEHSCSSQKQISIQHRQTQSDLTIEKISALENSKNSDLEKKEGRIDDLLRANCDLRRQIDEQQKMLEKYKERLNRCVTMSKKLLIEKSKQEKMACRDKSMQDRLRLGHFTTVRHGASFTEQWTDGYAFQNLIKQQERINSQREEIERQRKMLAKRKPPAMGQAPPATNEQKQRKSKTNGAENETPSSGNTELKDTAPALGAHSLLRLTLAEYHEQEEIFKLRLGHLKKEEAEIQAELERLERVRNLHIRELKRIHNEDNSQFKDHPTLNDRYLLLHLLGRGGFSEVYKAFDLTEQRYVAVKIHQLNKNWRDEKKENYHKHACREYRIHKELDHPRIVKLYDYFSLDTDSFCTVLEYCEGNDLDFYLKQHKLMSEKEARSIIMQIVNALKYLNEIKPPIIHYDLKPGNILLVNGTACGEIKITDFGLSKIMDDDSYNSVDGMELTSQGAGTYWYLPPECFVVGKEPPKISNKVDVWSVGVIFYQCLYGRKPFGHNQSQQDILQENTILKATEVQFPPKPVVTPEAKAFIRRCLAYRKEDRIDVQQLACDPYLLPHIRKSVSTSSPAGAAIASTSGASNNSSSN

Compound	residual activity [1] [%]	residual activity [2] [%]	residual activity [3] [%]	residual activity [4] [%]	residual activity [5] [%]	residual activity [6] [%]	residual activity [7] [%]	residual activity [8] [%]	residual activity [9] [%]	residual activity [10] [%]	residual activity [11] [%]	residual activity [12] [%]	residual activity [13] [%]	residual activity [14] [%]	residual activity [15] [%]	residual activity [16] [%]	residual activity [17] [%]	residual activity [18] [%]	residual activity [19] [%]	residual activity [20] [%]
O=C1NC(=O)/C(=C\c2ccc3nccnc3c2)S1	96	100	57	55	111	60	98	94	76	28	90	75	43	35	88	86	109	81	103	91
Cc1nc2cc3nc(-c4cccs4)cnc3cc2n1C	107	87	90	96	103	41	128	91	84	37	102	55	93	102	87	103	114	104	107	83
O=C(Nc1cccc(Nc2cc(Nc3cccc(C(F)(F)F)c3)ncn2)c1)C1CC1	106	65	69	42	78	74	103	75	39	9	96	48	117	103	73	96	95	63	102	97
Oc1c2ccccc2c2c3c(cccc13)N=N2	16	10	57	21	22	9	87	75	43	10	60	24	50	47	86	81	70	79	71	38
Nc1cccc(-c2cc3c(Oc4cccc(O)c4)ncnc3[nH]2)c1	99	69	65	23	81	35	63	22	68	20	73	17	54	25	97	71	42	23	90	87
Ic1cccc(CSc2nnc(-c3ccncc3)o2)c1	39	15	50	43	69	48	126	100	91	89	74	59	103	102	88	89	84	84	83	83
COc1cccc(-c2cc(=O)c3ccccc3o2)c1N	97	98	91	89	96	101	117	116	107	113	104	97	64	78	98	102	93	101	98	101
